# The supplement of paper PMC12282887
# ± gives the standard deviation of the averaged measurements.
# Assays:
# Assay in all cases: promoter activity interaction Z-score (Lux/OD deviation from empty-vector control); higher = stronger promoter induction by the compound
# [1] = system: E. coli BW25113 acrABp lux reporter
# Procedure, shortened: (§1)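 At 37°C, E. coli BW25113 reporter cultures in 40 µl LB Lennox in 384-well plates were read for OD600 and luminescence every 30 min for 12 h. Windows were 0–8 h for wild type and 1–9 h for deletion strains, and wells under 10% of the median growth value were removed. The score is the Z-transformed residual of growth-normalised luminescence against a control fit.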
# [2] = system: E. coli BW25113 marRABp lux reporter
# Procedure, shortened: as §1
# [3] = system: E. coli BW25113 micFp lux reporter
# Procedure, shortened: as §1
# [4] = system: E. coli BW25113 ompFp lux reporter
# Procedure, shortened: as §1
# [5] = system: E. coli BW25113 robp lux reporter
# Procedure, shortened: as §1
# [6] = system: E. coli BW25113 soxSp lux reporter
# Procedure, shortened: as §1
# [7] = system: E. coli BW25113 tolCp lux reporter
# Procedure, shortened: as §1
# [8] = 0.62 µg/ml, genetic background: wild type
# [9] = 0.62 µg/ml, genetic background: ΔmarA
# [10] = 0.62 µg/ml, genetic background: Δrob
# [11] = 0.62 µg/ml, genetic background: ΔsoxS
# [12] = 1.2 µg/ml, genetic background: wild type
# [13] = 1.2 µg/ml, genetic background: ΔmarA
# [14] = 1.2 µg/ml, genetic background: Δrob
# [15] = 1.2 µg/ml, genetic background: ΔsoxS
# [16] = 2.5 µg/ml, genetic background: wild type
# [17] = 2.5 µg/ml, genetic background: ΔmarA
# [18] = 2.5 µg/ml, genetic background: Δrob
# [19] = 2.5 µg/ml, genetic background: ΔsoxS
# [20] = 5 µg/ml, genetic background: wild type
# [21] = 5 µg/ml, genetic background: ΔmarA
# [22] = 5 µg/ml, genetic background: Δrob
# [23] = 5 µg/ml, genetic background: ΔsoxS
compound,measurement,setting,value
CN[C@@H]1[C@H](O)[C@H](NC)[C@H]2O[C@@]3(O)C(=O)C[C@@H](C)O[C@H]3O[C@@H]2[C@H]1O [Spectinomycin],promoter activity interaction Z-score,[1]; [8],-0.0967 ± 0.053
same,promoter activity interaction Z-score,[1]; [9],0.63 ± 1.1
same,promoter activity interaction Z-score,[1]; [10],-0.155 ± 0.22
same,promoter activity interaction Z-score,[1]; [11],-0.229 ± 0.36
same,promoter activity interaction Z-score,[1]; [12],0.0581 ± 0.015
same,promoter activity interaction Z-score,[1]; [13],1.75 ± 0.53
same,promoter activity interaction Z-score,[1]; [14],-0.245 ± 0.14
same,promoter activity interaction Z-score,[1]; [15],0.468 ± 0.31
same,promoter activity interaction Z-score,[1]; [16],-0.0145 ± 0.16
same,promoter activity interaction Z-score,[1]; [17],0.746 ± 1
same,promoter activity interaction Z-score,[1]; [18],-0.204 ± 0.38
same,promoter activity interaction Z-score,[1]; [19],-0.222 ± 0.034
same,promoter activity interaction Z-score,[1]; [20],0.0345 ± 0.34
same,promoter activity interaction Z-score,[1]; [21],1.39 ± 0.42
same,promoter activity interaction Z-score,[1]; [22],0.0966 ± 0.39
same,promoter activity interaction Z-score,[1]; [23],0.99 ± 0.69
same,promoter activity interaction Z-score,[2]; [8],0.174 ± 0.026
same,promoter activity interaction Z-score,[2]; [9],0.168 ± 0.75
same,promoter activity interaction Z-score,[2]; [10],0.332 ± 0.41
same,promoter activity interaction Z-score,[2]; [11],-0.125 ± 0.11
same,promoter activity interaction Z-score,[2]; [12],0.433 ± 0.052
same,promoter activity interaction Z-score,[2]; [13],0.324 ± 0.39
same,promoter activity interaction Z-score,[2]; [14],0.402 ± 0.72
same,promoter activity interaction Z-score,[2]; [15],0.018 ± 0.043
same,promoter activity interaction Z-score,[2]; [16],0.0652 ± 0.25
same,promoter activity interaction Z-score,[2]; [17],-0.102 ± 0.25
same,promoter activity interaction Z-score,[2]; [18],-0.0628 ± 0.069
same,promoter activity interaction Z-score,[2]; [19],-0.128 ± 0.04
same,promoter activity interaction Z-score,[2]; [20],0.205 ± 0.44
same,promoter activity interaction Z-score,[2]; [21],0.687 ± 1.1
same,promoter activity interaction Z-score,[2]; [22],0.305 ± 0.34
same,promoter activity interaction Z-score,[2]; [23],0.00851 ± 0.23
same,promoter activity interaction Z-score,[3]; [8],0.0396 ± 0.21
same,promoter activity interaction Z-score,[3]; [9],0.0233 ± 0.13
same,promoter activity interaction Z-score,[3]; [10],0.0237 ± 0.29
same,promoter activity interaction Z-score,[3]; [11],-0.0535 ± 0.0022
same,promoter activity interaction Z-score,[3]; [12],0.102 ± 0.093
same,promoter activity interaction Z-score,[3]; [13],-0.0481 ± 0.051
same,promoter activity interaction Z-score,[3]; [14],-0.00303 ± 0.08
same,promoter activity interaction Z-score,[3]; [15],0.208 ± 0.053
same,promoter activity interaction Z-score,[3]; [16],0.0906 ± 0.13
same,promoter activity interaction Z-score,[3]; [17],0.0124 ± 0.13
same,promoter activity interaction Z-score,[3]; [18],-0.193 ± 0.016
same,promoter activity interaction Z-score,[3]; [19],0.131 ± 0.081
same,promoter activity interaction Z-score,[3]; [20],0.33 ± 0.19
same,promoter activity interaction Z-score,[3]; [21],-0.0142 ± 0.091
same,promoter activity interaction Z-score,[3]; [22],-0.115 ± 0.2
same,promoter activity interaction Z-score,[3]; [23],0.467 ± 0.33
same,promoter activity interaction Z-score,[4]; [8],0.543 ± 0.52
same,promoter activity interaction Z-score,[4]; [9],0.58 ± 0.32
same,promoter activity interaction Z-score,[4]; [10],0.8 ± 0.87
same,promoter activity interaction Z-score,[4]; [11],0.0444 ± 0.43
same,promoter activity interaction Z-score,[4]; [12],0.46 ± 0.84
same,promoter activity interaction Z-score,[4]; [13],0.92 ± 1.9
same,promoter activity interaction Z-score,[4]; [14],1.39 ± 1.6
same,promoter activity interaction Z-score,[4]; [15],0.446 ± 0.44
same,promoter activity interaction Z-score,[4]; [16],0.634 ± 0.23
same,promoter activity interaction Z-score,[4]; [17],0.0667 ± 0.36
same,promoter activity interaction Z-score,[4]; [18],0.00624 ± 0.23
same,promoter activity interaction Z-score,[4]; [19],0.0301 ± 0.019
same,promoter activity interaction Z-score,[4]; [20],1.76 ± 0.4
same,promoter activity interaction Z-score,[4]; [21],3.2 ± 2
same,promoter activity interaction Z-score,[4]; [22],1.79 ± 0.59
same,promoter activity interaction Z-score,[4]; [23],1.52 ± 0.2
same,promoter activity interaction Z-score,[5]; [8],0.57 ± 0.013
same,promoter activity interaction Z-score,[5]; [9],0.679 ± 0.25
same,promoter activity interaction Z-score,[5]; [10],0.28 ± 0.54
same,promoter activity interaction Z-score,[5]; [11],0.0239 ± 0.071
same,promoter activity interaction Z-score,[5]; [12],1.23 ± 0.055
same,promoter activity interaction Z-score,[5]; [13],1.12 ± 1
same,promoter activity interaction Z-score,[5]; [14],0.344 ± 1.1
same,promoter activity interaction Z-score,[5]; [15],0.459 ± 0.35
same,promoter activity interaction Z-score,[5]; [16],1.05 ± 0.45
same,promoter activity interaction Z-score,[5]; [17],-0.18 ± 0.022
same,promoter activity interaction Z-score,[5]; [18],-0.207 ± 0.35
same,promoter activity interaction Z-score,[5]; [19],-0.519 ± 0.17
same,promoter activity interaction Z-score,[5]; [20],1.2 ± 0.5
same,promoter activity interaction Z-score,[5]; [21],1.72 ± 1.6
same,promoter activity interaction Z-score,[5]; [22],0.387 ± 0.033
same,promoter activity interaction Z-score,[5]; [23],0.464 ± 0.086
same,promoter activity interaction Z-score,[6]; [8],-0.101 ± 0.17
same,promoter activity interaction Z-score,[6]; [9],-0.203 ± 0.0084
same,promoter activity interaction Z-score,[6]; [10],-0.117 ± 0.15
same,promoter activity interaction Z-score,[6]; [11],-0.425 ± 0.2
same,promoter activity interaction Z-score,[6]; [12],-0.0613 ± 0.16
same,promoter activity interaction Z-score,[6]; [13],-0.366 ± 0.011
same,promoter activity interaction Z-score,[6]; [14],-0.175 ± 0.039
same,promoter activity interaction Z-score,[6]; [15],-0.141 ± 0.26
same,promoter activity interaction Z-score,[6]; [16],-0.0221 ± 0.0045
same,promoter activity interaction Z-score,[6]; [17],-0.26 ± 0.096
same,promoter activity interaction Z-score,[6]; [18],-0.323 ± 0.11
same,promoter activity interaction Z-score,[6]; [19],-0.283 ± 0.26
same,promoter activity interaction Z-score,[6]; [20],0.172 ± 0.16
same,promoter activity interaction Z-score,[6]; [21],-0.231 ± 0.12
same,promoter activity interaction Z-score,[6]; [22],-0.25 ± 0.12
same,promoter activity interaction Z-score,[6]; [23],-0.213 ± 0.14
same,promoter activity interaction Z-score,[7]; [8],0.361 ± 0.53
same,promoter activity interaction Z-score,[7]; [9],0.711 ± 0.34
same,promoter activity interaction Z-score,[7]; [10],0.221 ± 0.16
same,promoter activity interaction Z-score,[7]; [11],-0.376 ± 0.49
same,promoter activity interaction Z-score,[7]; [12],-0.382 ± 0.52
same,promoter activity interaction Z-score,[7]; [13],-0.763 ± 0.28
same,promoter activity interaction Z-score,[7]; [14],-0.313 ± 0.84
same,promoter activity interaction Z-score,[7]; [15],0.357 ± 0.55
same,promoter activity interaction Z-score,[7]; [16],-0.207 ± 0.26
same,promoter activity interaction Z-score,[7]; [17],-0.0988 ± 1.2
same,promoter activity interaction Z-score,[7]; [18],-0.56 ± 0.75
same,promoter activity interaction Z-score,[7]; [19],0.223 ± 0.16
same,promoter activity interaction Z-score,[7]; [20],0.269 ± 0.23
same,promoter activity interaction Z-score,[7]; [21],-0.244 ± 0.4
same,promoter activity interaction Z-score,[7]; [22],-0.307 ± 0.99
same,promoter activity interaction Z-score,[7]; [23],0.299 ± 0.054
